Test results published in the supplement of paper PMC13380429.

System: Vero E6 infected with SARS-CoV-2
Experiment: SARS-CoV-2 infection rate relative to infected DMSO; higher = more infection, active = 60 or less
Conditions: 24 h

| SMILES | SARS-CoV-2 infection rate |
| --- | --- |
| CC(C)(O)[C@@H]1[C@H]2OC(=O)[C@@H]1[C@]1(O)C[C@H]3O[C@]34C(=O)O[C@H]2[C@]14C [picrotin] (10 µM) | 111% (inactive) |
| COC(=O)c1c(C)[nH]c(C)c1C(=O)c1ccccc1Cc1ccccc1 (10 µM) | 118% (inactive) |
| CC(C)[C@@H](C(=O)Nc1nccs1)c1ccc(Cl)cc1 (10 µM) | 98.5% (inactive) |
| C[C@H](CCC(=O)O)[C@H]1CC[C@H]2[C@@H]3[C@H](O)C[C@@H]4C[C@H](O)CC[C@]4(C)[C@H]3C[C@H](O)[C@]12C [cholic-acid] (10 µM) | 110% (inactive) |
| NNC(=O)CSc1nc2scc(-c3ccccc3)c2c(=O)n1-c1ccccc1 (10 µM) | 99.5% (inactive) |
| O=C1c2c(O)cc(O)cc2O[C@H](c2ccc(O)c(O)c2)[C@H]1O [taxifolin] (10 µM) | 99.5% (inactive) |
| CC1(C)CC[C@]2(NC(=O)C(C)(F)F)CC[C@]3(C)[C@H](C(=O)C=C4[C@@]5(C)C=C(C#N)C(=O)C(C)(C)[C@@H]5CC[C@]43C)[C@@H]2C1 [Omaveloxolone (RTA-408)] (10 µM) | 112% (inactive) |
| C[C@H]1C[C@@H]2[C@H]([C@@H](O)C[C@@]3(C)[C@H]2CC[C@]3(O)C(=O)COC(=O)CCC(=O)O)[C@@]2(C)C=CC(=O)C=C12 [methylprednisolone-sodium-succinate] (10 µM) | 102% (inactive) |
